Experimental findings from the supplement of paper PMC10037445 are described below.

Molecules are shown by their SMILES. The full ranking holds about 2,900 compounds; the median of “NF-kB SEAP reporter activity, fold change vs agonist alone” is about 0.99, and the highest 2% start at about 2.6. Only a selection was taken, and the highest values are over-represented in it overall.

Test [1] has as its system RAW-Dual. The experiment in a line: NF-kB SEAP reporter activity, fold change vs agonist alone; cytotoxicity flag (confluency mask): not cytotoxic; higher = enhanced NF-kB activity. Summed up:
(§1)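 After 50 nL of library stock was delivered by pin tool to RAW-Dual macrophages (50,000 cells/well, DMEM, 384-well plates), a PRR agonist was added 1 h later and the plates were kept at 37 °C, 5% CO2. Twenty hours later, IRF was read from supernatant by QuantiLuc luminescence and NF-κB by QuantiBlue absorbance at 620 nm. Reporter activity is stated as fold change over agonist-alone wells. Wells with IncuCyte confluency under 70% of agonist controls in both mask sets were counted as cytotoxic.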

Test [2] deals with RAW-Dual. The experiment in a line: NF-kB SEAP reporter activity, fold change vs agonist alone; higher = enhanced NF-kB activity. To be noted: library stock concentration (final ~1000-fold dilution): 10 mM. Summed up: as §1
Test [3] concerns RAW-Dual. The experiment in a line: NF-kB SEAP reporter activity, fold change vs agonist alone; cytotoxicity flag (confluency mask): cytotoxic (confluency <70% of control); higher = enhanced NF-kB activity. Summed up:
as §1

The mark [4] stands for this setting: agonist: ODN 1826 (TLR9) 0.5 ug/mL.
[5] abbreviates: agonist: Pam2CSK4 (TLR2/6) 0.1 ug/mL.
Where [6] appears, read: agonist: Pam3CSK4 (TLR2/1) 0.1 ug/mL.
Where [7] appears, read: cytotoxicity flag (confluency mask): not cytotoxic, agonist: Imiquimod (TLR7) […].
Where [8] appears, read: cytotoxicity flag (confluency mask): not cytotoxic, agonist: MPLA (TLR4) […].

In the case of `CC(C)C(NC(=O)C(CC(=O)O)NC(=O)C(CCCCN)NC(=O)C(N)CCCNC(=N)N)C(=O)NC(Cc1ccc(O)cc1)C(=O)O` (stereo not given) (library stock concentration (final ~1000-fold dilution): 10 mM), the “NF-kB SEAP reporter activity” value with RAW-Dual [1] (agonist: LPS (TLR4) 0.1 ug/mL) is 1.27; with RAW-Dual [1] (setting [4]), 1.1; in the test on RAW-Dual [1] (setting [5]), 1.19; with RAW-Dual [1] (setting [6]), 1.17.
As to `CNC(=O)C(NC(=O)C(CC(C)C)C(O)C(=O)NO)C(C)(C)C` (stereo not given), the “NF-kB SEAP reporter activity” value in the test on RAW-Dual [2] (setting [7]) was 1.08; in the test on RAW-Dual [2] (setting [8]), 1.38.
On to `CNC(=O)C(NC(=O)C(CC(C)C)C(O)C(=O)NO)C(C)(C)C` (stereo not given) (library stock concentration (final ~1000-fold dilution): 10 mM), for which the “NF-kB SEAP reporter activity” value in the test with RAW-Dual [1] (agonist: LPS (TLR4) 0.1 ug/mL) worked out at 1.09; in the test with RAW-Dual [1] (setting [4]), 1.01; in the test with RAW-Dual [1] (setting [5]) it was 1.04; in the test on RAW-Dual [1] (setting [6]), 1.01.
Consider `Oc1c(F)cc(-c2cnccc2-c2ccc(N3CCOCC3)cc2)cc1F` (library stock concentration (final ~1000-fold dilution): 10 mM), for which the “NF-kB SEAP reporter activity” value in the test with RAW-Dual [1] (agonist: LPS (TLR4) 0.1 ug/mL) was found to be 1.12; with RAW-Dual [1] (setting [4]), 0.913; in the test on RAW-Dual [1] (setting [5]), 0.947; in the test on RAW-Dual [1] (setting [6]), 0.73.
As to `COc1cc(-c2cc(-c3ccc(Cl)cc3)nc(=O)[nH]2)ccc1O`, the “NF-kB SEAP reporter activity” value is 1.09 in the test with RAW-Dual [2] (setting [7]) and 1.15 with RAW-Dual [2] (setting [8]).
Consider `COc1cc(-c2cc(-c3ccc(Cl)cc3)nc(=O)[nH]2)ccc1O` (library stock concentration (final ~1000-fold dilution): 10 mM), for which the “NF-kB SEAP reporter activity” value in the test on RAW-Dual [1] (agonist: LPS (TLR4) 0.1 ug/mL) was 1.6; in the test on RAW-Dual [1] (setting [4]) it was 0.991; in the test with RAW-Dual [1] (setting [5]), 1.22; in the test on RAW-Dual [1] (setting [6]), 1.39.
Regarding `CC(C)CCN1c2nc(Nc3cc(F)c(O)c(F)c3)ncc2N(C)C(=O)C1C` (stereo not given), the “NF-kB SEAP reporter activity” value in the test with RAW-Dual [2] (setting [7]) is 2.84; in the test on RAW-Dual [2] (setting [8]) it was 2.55.
On to `Oc1c(F)cc(-c2cnccc2-c2ccc(N3CCOCC3)cc2)cc1F`, for which the “NF-kB SEAP reporter activity” value in the test on RAW-Dual [2] (setting [7]) is 1.08; with RAW-Dual [2] (setting [8]) it was 0.911.
The like results for `O=C(Nc1cc(C(F)(F)F)ccc1N1CCN(Cc2ccccn2)CC1)c1ccc(-c2ccncc2)o1` were, in that order, 0.609 and 1.03.
Turning to `O=C(Nc1cc(C(F)(F)F)ccc1N1CCN(Cc2ccccn2)CC1)c1ccc(-c2ccncc2)o1` (library stock concentration (final ~1000-fold dilution): 10 mM), the “NF-kB SEAP reporter activity” value in the test with RAW-Dual [1] (agonist: LPS (TLR4) 0.1 ug/mL) was 1.25; in the test on RAW-Dual [1] (setting [4]), 0.731; in the test on RAW-Dual [1] (setting [5]), 0.657; in the test on RAW-Dual [1] (setting [6]) it was 0.818.
The corresponding values for `CC(C)CCN1c2nc(Nc3cc(F)c(O)c(F)c3)ncc2N(C)C(=O)C1C` (stereo not given) (library stock concentration (final ~1000-fold dilution): 10 mM) are 4.3, 2.63, 1.02 and 2.05.
As for `CCN(CC)CC#CCOC(=O)C(O)(c1ccccc1)C1CCCCC1.Cl` (stereo not given), the “NF-kB SEAP reporter activity” value with RAW-Dual [2] (setting [7]) was found to be 1.75; in the test on RAW-Dual [2] (setting [8]), 1.46.
Regarding `CCN(CC)CC#CCOC(=O)C(O)(c1ccccc1)C1CCCCC1.Cl` (stereo not given) (library stock concentration (final ~1000-fold dilution): 10 mM), the “NF-kB SEAP reporter activity” value came out at 2.01 with RAW-Dual [1] (agonist: LPS (TLR4) 0.1 ug/mL), 0.958 with RAW-Dual [1] (setting [4]), 0.963 in the test on RAW-Dual [1] (setting [5]) and 1.3 with RAW-Dual [1] (setting [6]).
On to `O=C(O)CCCN1CCC(OC(c2ccc(Cl)cc2)c2ccccn2)CC1` (stereo not given), for which the “NF-kB SEAP reporter activity” value in the test on RAW-Dual [2] (setting [7]) amounted to 0.895; in the test with RAW-Dual [2] (setting [8]), 1.07.
On to `O=C(O)CCCN1CCC(OC(c2ccc(Cl)cc2)c2ccccn2)CC1` (stereo not given) (library stock concentration (final ~1000-fold dilution): 10 mM), for which the “NF-kB SEAP reporter activity” value in the test on RAW-Dual [1] (agonist: LPS (TLR4) 0.1 ug/mL) is 0.969; in the test with RAW-Dual [1] (setting [4]) it was 0.924; with RAW-Dual [1] (setting [5]) it was 1.07; with RAW-Dual [1] (setting [6]), 0.895.
For the compound `COc1cc2c(Oc3ccc(NC(=O)C4(C(=O)Nc5ccc(F)cc5)CC4)cc3F)ccnc2cc1OCCCN1CCOCC1` (library stock concentration (final ~1000-fold dilution): 10 mM), the “NF-kB SEAP reporter activity” value in the test with RAW-Dual [1] (agonist: LPS (TLR4) 0.1 ug/mL) was 0.266; with RAW-Dual [1] (setting [4]) it was 0.184; in the test with RAW-Dual [1] (setting [5]) it was 0.0818; with RAW-Dual [1] (setting [6]) it was 0.137.
As for `COc1cc2nccc(Oc3ccc(NC(=O)C4(C(=O)Nc5ccc(F)cc5)CC4)cc3)c2cc1OC`, the “NF-kB SEAP reporter activity” value is 0.555 in the test on RAW-Dual [2] (setting [7]) and 0.59 in the test on RAW-Dual [2] (setting [8]).
The like results for `COc1cc2c(Oc3ccc(NC(=O)C4(C(=O)Nc5ccc(F)cc5)CC4)cc3F)ccnc2cc1OCCCN1CCOCC1` were, in that order, 0.252 and 0.252.
`CN1CCN(C2CCN(C(=O)Nc3cc(Oc4ccc(NC(=O)C5(C(=O)Nc6ccc(F)cc6)CC5)c(F)c4)ccn3)CC2)CC1`: the “NF-kB SEAP reporter activity” value with RAW-Dual [2] (cytotoxicity flag (confluency mask): cytotoxic (confluency <70% of control), agonist: Imiquimod (TLR7) […]) is 2.76; in the test on RAW-Dual [2] (cytotoxicity flag (confluency mask): cytotoxic (confluency <70% of control), agonist: MPLA (TLR4) […]), 2.32.
For the compound `CN1CCN(C2CCN(C(=O)Nc3cc(Oc4ccc(NC(=O)C5(C(=O)Nc6ccc(F)cc6)CC5)c(F)c4)ccn3)CC2)CC1` (library stock concentration (final ~1000-fold dilution): 10 mM), the “NF-kB SEAP reporter activity” value with RAW-Dual [3] (agonist: LPS (TLR4) 0.1 ug/mL) was 1.43; with RAW-Dual [3] (setting [4]), 0.896; in the test with RAW-Dual [3] (setting [5]), 0.607; in the test on RAW-Dual [3] (setting [6]) it was 0.664.
Turning to `COc1cc2nccc(Oc3ccc(NC(=O)C4(C(=O)Nc5ccc(F)cc5)CC4)cc3)c2cc1OC` (library stock concentration (final ~1000-fold dilution): 10 mM), the “NF-kB SEAP reporter activity” value turned out to be 0.511 in the test with RAW-Dual [1] (agonist: LPS (TLR4) 0.1 ug/mL), 0.42 in the test on RAW-Dual [1] (setting [4]), 0.302 in the test on RAW-Dual [1] (setting [5]) and 0.275 in the test with RAW-Dual [1] (setting [6]).
`CC(Nc1nc(NC(C)C(F)(F)F)nc(-c2cccc(Cl)n2)n1)C(F)(F)F` (stereo not given) (library stock concentration (final ~1000-fold dilution): 10 mM): the “NF-kB SEAP reporter activity” value with RAW-Dual [1] (agonist: LPS (TLR4) 0.1 ug/mL) was found to be 1.26; in the test with RAW-Dual [1] (setting [4]) it was 1.18; in the test on RAW-Dual [1] (setting [5]), 0.998; with RAW-Dual [1] (setting [6]), 1.09.
Take `CC(Nc1nc(NC(C)C(F)(F)F)nc(-c2cccc(Cl)n2)n1)C(F)(F)F` (stereo not given): the “NF-kB SEAP reporter activity” value was 1.04 with RAW-Dual [2] (setting [7]) and 1.11 in the test on RAW-Dual [2] (setting [8]).
